Data from PubChem BioAssay (NCI).
Where “and” joins values, the source holds several entries; their conditions need not be identical. Identical values can stand only once. The panel holds about 83,000 compounds, 20% with a hit somewhere; the sample as a whole holds those more often.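 Method: cells in 96-well plates; compound added at one concentration; 48 h incubation; percent growth measured; values under 10 scored active.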 Values without a mark were called inactive. Calls of active or inactive are those of the source.

These compounds were tested on MDA-MB-468 breast (assay: NCI-60 one-dose screen, 48 h (100 = growth as untreated, 0 = no growth, -100 = all killed)). Details: 10 µM unless noted.
Compound `COC(=O)c1cccnc1` has a growth of 97.7%. In the case of `Fc1ccc(Nc2nc(Nc3ccc(-c4nc5ccccc5[nH]4)cc3)c3cn[nH]c3n2)cc1`, the growth is reported as -22.1% (active). Compound `CCCCn1c(=O)c2c(nc3n2CCCN3CCc2ccc(OCC(=O)NCCN(CC)CC)cc2)n(CCCC)c1=O` has a growth of 43.7%. `O=C(CC12CC3CC(CC(C3)C1)C2)NCCOCCOCCNC(=O)c1cc2c(o1)C(=O)c1ccccc1C2=O` was tested, and the growth was -60.7% (active). `CC1CC=CCC1C1OCC(C)(C)CO1` (stereo not given) gave a growth of 105%. In the case of `Cc1cc(N2CCOCC2)nc(N(CCCNc2ccnc3cc(Cl)ccc23)Cc2ccc3c(c2)OCO3)n1`, the growth is reported as -63.6% (active). With `CC(C)N(C(=O)c1ccccc1)C(C)C` the growth was 86.2%. Compound `O=C1NC(=S)NC(=O)C1=Cc1cccc(C=C2C(=O)NC(=S)NC2=O)c1` has a growth of 103%. For `CCC1=C[C@@H]2CN(C1)Cc1c([nH]c3ccccc13)[C@@](C(=O)OC)(c1cc3c(cc1OC)N(C)[C@H]1[C@@](O)(C(=O)OC)[C@H](OC(C)=O)[C@]4(CC)[C@@H]5C[C@@H]5CN5CC[C@]31[C@@H]54)C2`, the growth was -31.7% (active). Work on `CC(=O)/C(C)=N\OC(=O)Nc1ccccc1` yielded a growth of 114%. With `CCNC(=O)N1CCc2cc(OC)c(OCCc3ccc(OC)nc3)cc2C1c1ccc(C)cc1C` (stereo not given) the growth was 8.04% (active). With `COc1cc(OC)c(/C=C/c2ccc3ccccc3[n+]2C)c(OC)c1` the growth was -13.7% (active). Compound `Cc1nn(-c2nc3ccccc3[nH]2)c2c1C(c1ccc(O)cc1)CC(=O)N2` (stereo not given) has a growth of 92.8%. For `O=C1c2ccccc2C(=O)c2sc(Nc3ccc(Cl)cc3)nc21`, the growth was 28.6%. `CCOc1ccncc1[N+](=O)[O-]` gave a growth of 104%. For `O=c1c2cccc3c(Nc4ccc(Br)cn4)ccc(c32)c2nc3ccccc3n12`, the growth was -64.7% (active). In the case of `O=C(Nc1ccccc1Cl)OCCN1CCOCC1`, the growth is reported as 109%. With `COc1cc2cc(Oc3ccc(NC(=O)c4cccc(C(F)(F)F)c4)cc3)c(C)nc2cc1OC` the growth was 9.35% (active). With `COc1cc(NC(C)CCCN)c2ncccc2c1Oc1ccc(Cl)cc1` (stereo not given) the growth was 58.6%. Compound `Nc1c(Cl)cc([N+](=O)[O-])cc1Br` has a growth of 92.3%. `COC(=O)/C=C1\SC(=Nc2cccc(OC)c2)N(CCc2c[nH]c3ccccc23)C1=O` gave a growth of 64%. With `Cc1ccc2c(n1)C(=O)C(Br)=C(C1CCCC1)C2=O` the growth was 95.2%. Compound `COc1ccc(C2=NN(C=O)C(c3ccc(OS(=O)(=O)c4ccc(C)cc4)c(OC)c3)C2)cc1` (stereo not given) has a growth of 18.1%. For `CCCCOc1nc2ccccc2cc1C1CNC(=O)c2ccccc2N1` (stereo not given), the growth was -1.81% (active). `CCOc1ccc(C(C[N+](=O)[O-])Sc2ccccc2N)cc1` (stereo not given) was tested, and the growth was -58.4% (active). `CCOC(=O)c1c2c(n3ccc(NC(=O)CCN(CC)CC)cc13)C(=O)c1ncccc1C2=O` gave a growth of 81.7%. For `CC(=O)Oc1cc(C(=O)O)cc(OC(C)=O)c1OC(C)=O`, the growth was 98.6% and 108%. Work on `C[C@]12CC[C@@H]3c4ccc(O)cc4CC[C@H]3[C@@H]1C[C@H](O)C2` yielded a growth of 73.7%. In the case of `C=C(C)C1CCC2(C(=O)O)CCC3(C)C(CCC4C5(C)CCC(OC(=O)NCc6ccccc6)C(C)(C)C5CCC43C)C12` (stereo not given), the growth is reported as 35.3%. In the case of `CCOC(=O)c1c(C)nc2c(c1N)/C(=C/c1ccc[nH]1)C(=O)N2Cc1ccc(C(F)(F)F)cc1`, the growth is reported as 58.7%. `Cc1ccccc1NC(=O)c1sc2nc(C)c(C(=O)/C=C/c3ccccc3)cc2c1N` was tested, and the growth was 9.61% (active). With `O=C1NCN(c2ccccc2)C12CCN(CCCC(c1ccc(F)cc1)c1ccc(F)cc1)CC2` the growth was 43%. For `Clc1ccc2c(NCCNc3nc(N4CCCC4)nc4ccccc34)ccnc2c1`, the growth was -49.2% (active). `NC(=S)N/N=C/c1cn(-c2ccccc2)nc1-c1cc2ccccc2oc1=O` was tested, and the growth was 43.3%. `S=C1SCN(Cc2ccccc2)CN1Cc1ccco1` gave a growth of 31.9%. `CCN1CCC2(CC1)OC(c1ccccc1)C(c1ccccc1)O2` (stereo not given) gave a growth of 102%. `COc1cc(NC(=O)c2cncnc2Nc2ccc3c(ccn3Cc3ccccn3)c2)cc(OC)c1` showed a growth of 15.6%. Work on `c1ccc2c(-c3c[nH]c4ccccc34)c3c(cc2c1)[nH]c1ccccc13` yielded a growth of 53.8%. With `COc1cc(C(=O)O/N=C(\N)Cc2cccc3ccccc23)cc(OC)c1OC` the growth was -72.1% (active). `O=C(CC(CC(=O)c1ccccc1)c1ccccc1O)c1ccccc1` showed a growth of 100%.
